Results taken from PubChem BioAssay (NCI).
Where “and” joins values, the source holds several entries; their conditions need not be identical. Identical values can stand only once. The panel holds about 83,000 compounds, 20% with a hit somewhere; the sample as a whole holds those more often.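 The endpoint reported here, percent growth, reads 100 for growth as untreated, 0 for no net growth and -100 for all cells dead.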 Calls of active or inactive are those of the source. How the source made its calls: active means growth percent below 10; inactive means the rest.

How the values were obtained:
Assay in all cases: NCI-60 one-dose screen, 48 h (100 = growth as untreated, 0 = no growth, -100 = all killed)
SF-268 CNS = tested on: SF-268 CNS
SF-295 CNS = tested on: SF-295 CNS
SF-539 CNS = tested on: SF-539 CNS
UACC-257 melanoma = tested on: UACC-257 melanoma
M14 melanoma = tested on: M14 melanoma
NCI-H23 lung = tested on: NCI-H23 lung
NCI-H226 lung = tested on: NCI-H226 lung
NCI-H322M lung = conditions: 10 µM unless noted
HOP-62 NSCLC = tested on: HOP-62 NSCLC
NCI-H460 lung = tested on: NCI-H460 lung
HOP-92 NSCLC = tested on: HOP-92 NSCLC
NCI-H522 lung = conditions: 10 µM unless noted
A549/ATCC NSCLC = tested on: A549/ATCC NSCLC
786-0 renal = tested on: 786-0 renal
COLO 205 colon = tested on: COLO 205 colon
DU-145 prostate = tested on: DU-145 prostate
K-562 leukemia = tested on: K-562 leukemia
MALME-3M melanoma = tested on: MALME-3M melanoma
MDA-MB-231 breast = tested on: MDA-MB-231 breast
RXF 393 renal = tested on: RXF 393 renal

Measured: growth

COc1ccc(C(=O)/C=C/c2ccc(OCc3ccc(Cl)cc3)cc2)cc1OC
inactive: SF-268 CNS; 100 µM 14% | SF-295 CNS; 10 µM 98.4% | SF-295 CNS; 100 µM 16.2% | SF-539 CNS; 10 µM 106% | SF-539 CNS; 100 µM 32.5% | UACC-257 melanoma; 10 µM 94.3% | UACC-257 melanoma; 100 µM 35.4% | M14 melanoma; 10 µM 95.9% | M14 melanoma; 100 µM 54.4%

COc1cc(/C=C2\CCC/C(=C\c3cc(CN4CCCC4)c(O)c(OC)c3)C2=O)cc(CN2CCCC2)c1O
inactive: NCI-H23 lung; 10 µM unless noted 38.4% | NCI-H226 lung; 10 µM unless noted 75.1% | NCI-H322M lung 44.3% | HOP-62 NSCLC; 10 µM unless noted 102% | HOP-92 NSCLC; 10 µM unless noted 10.5% | NCI-H522 lung 46.1% | A549/ATCC NSCLC; 10 µM unless noted 43.7% | K-562 leukemia; 10 µM unless noted 11.1% | MALME-3M melanoma; 10 µM unless noted 81.6% | MDA-MB-231 breast; 10 µM unless noted 12.5% | RXF 393 renal; 10 µM unless noted 10.6% | SF-268 CNS; 10 µM unless noted 35.3% | SF-295 CNS; 10 µM unless noted 62.5% | SF-539 CNS; 10 µM unless noted 23% | UACC-257 melanoma; 10 µM unless noted 86.6% | M14 melanoma; 10 µM unless noted 19.6%
active: NCI-H460 lung; 10 µM unless noted 6.28% | 786-0 renal; 10 µM unless noted -4.39% | COLO 205 colon; 10 µM unless noted -45.7% | DU-145 prostate; 10 µM unless noted 2.36%

Cc1c(C(=O)OCCCCOC(=O)c2c(C)n(C)c3scc[n+]23)[n+]2ccsc2n1C
inactive: NCI-H23 lung; 10 µM unless noted 101% | NCI-H226 lung; 10 µM unless noted 91.1% | NCI-H322M lung 112% | HOP-62 NSCLC; 10 µM unless noted 109% | NCI-H460 lung; 10 µM unless noted 108% | HOP-92 NSCLC; 10 µM unless noted 88.9% | NCI-H522 lung 99.6% | A549/ATCC NSCLC; 10 µM unless noted 90.2% | 786-0 renal; 10 µM unless noted 112% | COLO 205 colon; 10 µM unless noted 119% | DU-145 prostate; 10 µM unless noted 107% | K-562 leukemia; 10 µM unless noted 92% | MALME-3M melanoma; 10 µM unless noted 105% | MDA-MB-231 breast; 10 µM unless noted 97.9% | RXF 393 renal; 10 µM unless noted 103% | SF-268 CNS; 10 µM unless noted 108% | SF-295 CNS; 10 µM unless noted 93.2% | SF-539 CNS; 10 µM unless noted 105% | UACC-257 melanoma; 10 µM unless noted 96.5% | M14 melanoma; 10 µM unless noted 110%

CCCCCCNC(=O)Oc1ccc(/C(=C(/CC)Cc2ccccc2)c2ccc(OCCCN(C)C)cc2)cc1
inactive: NCI-H23 lung; 10 µM unless noted 79% | NCI-H226 lung; 10 µM unless noted 95.5% | NCI-H322M lung 89.3% | HOP-62 NSCLC; 10 µM unless noted 83.2% | NCI-H460 lung; 10 µM unless noted 40.2% | HOP-92 NSCLC; 10 µM unless noted 54.3% | NCI-H522 lung 89% | A549/ATCC NSCLC; 10 µM unless noted 71.6% | 786-0 renal; 10 µM unless noted 68.8% | COLO 205 colon; 10 µM unless noted 65.6% | DU-145 prostate; 10 µM unless noted 89.4% | MALME-3M melanoma; 10 µM unless noted 83.3% | MDA-MB-231 breast; 10 µM unless noted 67.5% | RXF 393 renal; 10 µM unless noted 80.3% | SF-268 CNS; 10 µM unless noted 80.8% | SF-295 CNS; 10 µM unless noted 116% | SF-539 CNS; 10 µM unless noted 99.1% | UACC-257 melanoma; 10 µM unless noted 80.8% | M14 melanoma; 10 µM unless noted 85.2%
active: K-562 leukemia; 10 µM unless noted 7.11%

Nc1ccc(S(=O)(=O)c2ccc(N)cc2)cc1
inactive: NCI-H23 lung; 10 µM unless noted 99.8% and 99.3% | NCI-H226 lung; 10 µM unless noted 92.2% and 103% | NCI-H322M lung 96.7% and 81.5% | HOP-62 NSCLC; 10 µM unless noted 107% | NCI-H460 lung; 10 µM unless noted 109% and 102% | HOP-92 NSCLC; 10 µM unless noted 70.4% and 87% | NCI-H522 lung 110% and 94.6% | A549/ATCC NSCLC; 10 µM unless noted 98.5% | 786-0 renal; 10 µM unless noted 103% and 112% | COLO 205 colon; 10 µM unless noted 115% and 95.2% | DU-145 prostate; 10 µM unless noted 115% and 113% | K-562 leukemia; 10 µM unless noted 104% and 144% | MALME-3M melanoma; 10 µM unless noted 109% and 121% | MDA-MB-231 breast; 10 µM unless noted 108% and 112% | RXF 393 renal; 10 µM unless noted 104% and 108% | SF-268 CNS; 10 µM unless noted 112% and 108% | SF-295 CNS; 10 µM unless noted 94.4% | SF-539 CNS; 10 µM unless noted 103% and 97.6% | UACC-257 melanoma; 10 µM unless noted 103% and 93.4% | M14 melanoma; 10 µM unless noted 101% and 97.5%

CC(=O)/C=C/c1ccc(OCc2ccc(Cl)cc2)cc1
active: COLO 205 colon; 100 µM -21.9% | MALME-3M melanoma; 100 µM -1.84% | MDA-MB-231 breast; 100 µM 9.42% | UACC-257 melanoma; 100 µM -1.1%
inactive: NCI-H23 lung; 10 µM 90.9% | NCI-H23 lung; 100 µM 37.1% | NCI-H226 lung; 10 µM 100% | NCI-H226 lung; 100 µM 49.6% | NCI-H322M lung 52.5% [100 µM] | HOP-62 NSCLC; 10 µM 110% | HOP-62 NSCLC; 100 µM 44.9% | NCI-H460 lung; 10 µM 101% | NCI-H460 lung; 100 µM 26.1% | HOP-92 NSCLC; 10 µM 91.8% | HOP-92 NSCLC; 100 µM 11% | A549/ATCC NSCLC; 10 µM 75.9% | A549/ATCC NSCLC; 100 µM 34.1% | 786-0 renal; 10 µM 88.1% | 786-0 renal; 100 µM 51.2% | COLO 205 colon; 10 µM 122% | DU-145 prostate; 10 µM 96.6% | DU-145 prostate; 100 µM 52.9% | K-562 leukemia; 10 µM 79.1% | K-562 leukemia; 100 µM 26.1% | MALME-3M melanoma; 10 µM 110% | MDA-MB-231 breast; 10 µM 117% | RXF 393 renal; 10 µM 105% | RXF 393 renal; 100 µM 55.5% | SF-268 CNS; 10 µM 101% | SF-268 CNS; 100 µM 52.3% | SF-295 CNS; 10 µM 99.1% | SF-295 CNS; 100 µM 39.9% | SF-539 CNS; 10 µM 109% | SF-539 CNS; 100 µM 44.4% | UACC-257 melanoma; 10 µM 86.6% | M14 melanoma; 10 µM 98.2% | M14 melanoma; 100 µM 36.1%

COc1cc(-c2nn(-c3cccc(NC(=O)CCN4CCN(C)CC4)c3)cc2-c2ccncc2)ccc1Cl
active: NCI-H522 lung -6.1% | COLO 205 colon; 10 µM unless noted -31.6% | DU-145 prostate; 10 µM unless noted 3.19% | K-562 leukemia; 10 µM unless noted -10.4% | SF-295 CNS; 10 µM unless noted -6.03% | SF-539 CNS; 10 µM unless noted -19.6% | M14 melanoma; 10 µM unless noted -41.6%
inactive: NCI-H23 lung; 10 µM unless noted 42.5% | NCI-H226 lung; 10 µM unless noted 67.7% | NCI-H322M lung 37.5% | HOP-62 NSCLC; 10 µM unless noted 24.6% | NCI-H460 lung; 10 µM unless noted 14.9% | HOP-92 NSCLC; 10 µM unless noted 22.7% | A549/ATCC NSCLC; 10 µM unless noted 30.7% | 786-0 renal; 10 µM unless noted 12.2% | MALME-3M melanoma; 10 µM unless noted 38% | MDA-MB-231 breast; 10 µM unless noted 39.9% | RXF 393 renal; 10 µM unless noted 18.6% | SF-268 CNS; 10 µM unless noted 31.5% | UACC-257 melanoma; 10 µM unless noted 39.3%
